Structures can show the parent of a compound that is named as a salt. ± gives the standard deviation of the averaged measurements.
Experiments:
Test in all cases: growth (OD600 after 10 h); higher = more growth (less inhibition)
[1] = tested on: E. coli TESEC Alr+ wild-type control; settings: compound 0.1 mM; raw OD600 reference: median of DMSO wells 0.241, cell-free background 0.041
Protocol: (§1)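 TESEC Mtb Alr E. coli, or the Alr+ wild-type control, in 384-well plates with Prestwick library compounds at 0.1 mM and 1% DMSO, across arabinose induction levels of 1E3 to 1E7 nM. Growth is read as OD600 after 10 h at 37 °C in triplicate biological replicates.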

E. coli TESEC Mtb Asd = settings: compound 0.1 mM
Protocol: (§2)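 TESEC E. coli strains in which the native enzyme is deleted and replaced by arabinose-inducible Mtb Asd, DapB, CysH or TrpD, each grown in its selective medium. Strains were screened against the Prestwick library at 0.1 mM and 1% DMSO in 384-well format at low and high arabinose induction. Growth is read as OD600 after 10 h in triplicate.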

E. coli TESEC Mtb DapB = settings: compound 0.1 mM
Protocol: as §2

[2] = tested on: E. coli TESEC Alr+ wild-type control; settings: compound 0.1 mM; raw OD600 reference: median of DMSO wells 0.49, cell-free background 0.052
Protocol: (§3)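 TESEC Mtb Alr E. coli (ΔaraC ΔtolC ΔentC Δalr ΔdadX, arabinose-inducible Mtb Alr) or the Alr+ wild-type control strain, grown in defined M9-fructose medium without D-alanine in 96-well plates with Prestwick library compounds at 0.1 mM and 1% DMSO. Low Alr induction is 0.1 µM arabinose and high induction is 10 mM arabinose.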

E. coli TESEC Mtb Alr [3] = settings: compound 0.1 mM
Protocol: as §3

E. coli TESEC Mtb Alr [4] = settings: compound 0.1 mM; remark: listed apart in the source
Protocol: as §1

[5] = arabinose induction (level): High, raw OD600 reference: median of DMSO wells 0.331, cell-free background 0.041
[6] = arabinose induction (level): Low, raw OD600 reference: median of DMSO wells 0.417, cell-free background 0.041
[7] = arabinose induction (level): High, raw OD600 reference: median of DMSO wells […], cell-free background 0.041
[8] = arabinose induction (level): Low, raw OD600 reference: median of DMSO wells 0.227, cell-free background 0.041
[9] = arabinose 100 nM, raw OD600 reference: median of DMSO wells 0.413, cell-free background 0.052
[10] = arabinose 10000000 nM, raw OD600 reference: median of DMSO wells […], cell-free background 0.052
[11] = arabinose 1000 nM, raw OD600 reference: median of DMSO wells 0.294, cell-free background 0.041
[12] = arabinose 10000 nM, raw OD600 reference: median of DMSO wells 0.264, cell-free background 0.041
[13] = arabinose 100000 nM, raw OD600 reference: median of DMSO wells 0.201, cell-free background 0.041
[14] = arabinose 1000000 nM, raw OD600 reference: median of DMSO wells 0.193, cell-free background 0.041
[15] = arabinose 10000000 nM, raw OD600 reference: median of DMSO wells 0.146, cell-free background 0.041

Row | Compound | growth [1] | growth (E. coli TESEC Mtb Asd; [5]) | growth (E. coli TESEC Mtb Asd; [6]) | growth (E. coli TESEC Mtb DapB; [7]) | growth (E. coli TESEC Mtb DapB; [8]) | growth [2] | growth (E. coli TESEC Mtb Alr [3]; [9]) | growth (E. coli TESEC Mtb Alr [3]; [10]) | growth (E. coli TESEC Mtb Alr [4]; [11]) | growth (E. coli TESEC Mtb Alr [4]; [12]) | growth (E. coli TESEC Mtb Alr [4]; [13]) | growth (E. coli TESEC Mtb Alr [4]; [14]) | growth (E. coli TESEC Mtb Alr [4]; [15])
1 | CN1CCC[C@@H]1CCO[C@](C)(c1ccccc1)c1ccc(Cl)cc1 [Clemastine fumarate] | 0.0447 ± 0.00026 | 0.0482 ± 0.0021 | 0.0504 ± 0.0026 | 0.0513 ± 0.00046 | 0.102 ± 0.085 | 0.218 ± 0.29 | 0.421 ± 0.0052 | 0.0923 ± 0.02 |  |  |  |  | 
2 | CC(C)(C)NCC(O)COc1cccc2c1CC(O)C(O)C2 (configuration not stated) [Nadolol] | 0.254 ± 0.016 | 0.336 ± 0.067 | 0.442 ± 0.0083 | 0.201 ± 0.02 | 0.259 ± 0.018 | 0.493 ± 0.12 | 0.408 ± 0.011 | 0.384 ± 0.015 |  |  |  |  | 
3 | Clc1ccc2c(c1)CCc1cccnc1C2=C1CCNCC1 [Desloratadine] | 0.2 ± 0.015 | 0.149 ± 0.023 | 0.251 ± 0.026 | 0.216 ± 0.033 | 0.215 ± 0.031 | 0.545 ± 0.014 | 0.398 ± 0.0076 | 0.288 ± 0.016 |  |  |  |  | 
4 | NC(=O)C(c1ccccc1)(c1ccccc1)[C@@H]1CCN(CCc2ccc3c(c2)CCO3)C1 [Darifenacin hydrobromide] | 0.163 ± 0.011 | 0.156 ± 0.033 | 0.276 ± 0.01 |  |  |  | 0.411 ± 0.0056 | 0.272 ± 0.016 | 0.216 ± 0.0036 | 0.292 ± 0.0043 | 0.16 ± 0.02 | 0.0999 ± 0.0027 | 0.146 ± 0.011
5 | CN(C)CCCN1c2ccccc2CCc2ccc(Cl)cc21 [Clomipramine hydrochloride] | 0.04137 ± 0.00021 | 0.0467 ± 0.00076 | 0.0482 ± 0.0034 |  |  |  | 0.4115 ± 0.0024 | 0.193 ± 0.066 | 0.03983 ± 0.00015 | 0.03953 ± 0.00025 | 0.0451 ± 0.0062 | 0.04 ± 0.00035 | 0.0473 ± 0.0044
6 | O=C1NCCN1c1ncc([N+](=O)[O-])s1 [Niridazole] | 0.0479 ± 0.0055 | 0.0946 ± 0.0021 | 0.203 ± 0.07 | 0.161 ± 0.015 | 0.177 ± 0.022 | 0.0563 ± 0.002 | 0.119 ± 0.025 | 0.0512 ± 0.00072 |  |  |  |  | 
7 | CCn1cc(C(=O)O)c(=O)c2cc(F)c(N3CCN(C)CC3)cc21 [Pefloxacine] | 0.0478 ± 0.00026 | 0.0645 ± 0.0063 | 0.0631 ± 0.0043 | 0.0696 ± 0.0096 | 0.0585 ± 0.002 | 0.0507 ± 0.0001 | 0.0539 ± 0.00064 | 0.0515 ± 0.00064 |  |  |  |  | 
8 | CC(CN(C)C)C(C)(O)Cc1ccc(Cl)cc1 (configuration not stated) [Clobutinol hydrochloride] | 0.221 ± 0.0026 | 0.222 ± 0.015 | 0.353 ± 0.1 |  |  |  | 0.405 ± 0.0082 | 0.3421 ± 0.0029 | 0.263 ± 0.018 | 0.265 ± 0.0075 | 0.197 ± 0.0069 | 0.181 ± 0.0066 | 0.142 ± 0.013
9 | CN(C)CCCO[C@@H]1[C@H]2OC(C)(C)O[C@H]2O[C@@H]1[C@H](O)CO [Amiprilose hydrochloride] | 0.23 ± 0.012 | 0.411 ± 0.073 | 0.385 ± 0.076 | 0.199 ± 0.017 | 0.269 ± 0.046 | 0.613 ± 0.04 | 0.405 ± 0.013 | 0.337 ± 0.022 |  |  |  |  | 
10 | CC(=O)Oc1ccccc1C(=O)O [Acetylsalicylic acid] | 0.242 ± 0.003 | 0.264 ± 0.051 | 0.314 ± 0.022 | 0.198 ± 0.016 | 0.237 ± 0.054 | 0.504 ± 0.027 | 0.413 ± 0.011 | 0.334 ± 0.012 |  |  |  |  | 
11 | CC(C)c1c(C(=O)Nc2ccccc2)c(-c2ccccc2)c(-c2ccc(F)cc2)n1CC[C@@H](O)C[C@@H](O)CC(=O)O [Atorvastatin] | 0.12 ± 0.0024 | 0.169 ± 0.018 | 0.169 ± 0.018 | 0.171 ± 0.018 | 0.183 ± 0.031 | 0.217 ± 0.011 | 0.352 ± 0.058 | 0.175 ± 0.037 |  |  |  |  | 
12 | CCOC(=O)O[C@]1(C(=O)COC(=O)CC)CC[C@H]2[C@@H]3CCC4=CC(=O)C=C[C@]4(C)[C@H]3[C@@H](O)C[C@@]21C [Prednicarbate] | 0.201 ± 0.0033 | 0.438 ± 0.024 | 0.37 ± 0.053 | 0.193 ± 0.008 | 0.237 ± 0.026 | 0.38 ± 0.015 | 0.401 ± 0.0095 | 0.28 ± 0.027 |  |  |  |  | 
13 | O=C(O)c1cccnc1 [Niacin] | 0.28 ± 0.0091 | 0.397 ± 0.019 | 0.461 ± 0.0099 | 0.211 ± 0.016 | 0.238 ± 0.0084 | 0.522 ± 0.086 | 0.423 ± 0.028 | 0.431 ± 0.014 |  |  |  |  | 
14 | CO[C@@H]1[C@@H](O[C@@H]2O[C@H](C)[C@@H](O[C@H]3C[C@@](C)(O)[C@@H](OC(=O)CC(C)C)[C@H](C)O3)[C@H](N(C)C)[C@H]2O)[C@@H](CC=O)C[C@@H](C)[C@@H](O)/C=C/C=C/C[C@@H](C)OC(=O)C[C@H]1OC(C)=O [Josamycin] | 0.04167 ± 0.00025 | 0.0609 ± 0.0067 | 0.0594 ± 0.0064 | 0.0494 ± 0.00059 | 0.0568 ± 0.0075 | 0.0528 ± 0.0019 | 0.0755 ± 0.021 | 0.0519 ± 0.00093 |  |  |  |  | 
15 | CC(=O)N[C@@H](CS)C(=O)O [Acetylcysteine] | 0.2422 ± 0.0011 | 0.437 ± 0.059 | 0.393 ± 0.017 | 0.196 ± 0.014 | 0.232 ± 0.053 | 0.475 ± 0.06 | 0.4122 ± 0.0033 | 0.344 ± 0.0049 |  |  |  |  | 
16 | CC(=O)N(CC(O)CO)c1c(I)c(C(=O)NCC(O)CO)c(I)c(C(=O)NCC(O)CO)c1I (configuration not stated) [Iohexol] | 0.242 ± 0.011 | 0.35 ± 0.046 | 0.414 ± 0.056 | 0.195 ± 0.014 | 0.201 ± 0.02 | 0.512 ± 0.11 | 0.418 ± 0.01 | 0.343 ± 0.022 |  |  |  |  | 
17 | Nc1ccc(S(=O)(=O)Nc2cnc3ccccc3n2)cc1 [Sulfaquinoxaline sodium salt] | 0.221 ± 0.0039 | 0.289 ± 0.073 | 0.396 ± 0.028 | 0.181 ± 0.012 | 0.204 ± 0.022 | 0.47 ± 0.082 | 0.419 ± 0.0091 | 0.297 ± 0.0077 |  |  |  |  | 
18 | CCc1oc2ccccc2c1C(=O)c1cc(Br)c(O)c(Br)c1 [Benzbromarone] | 0.0407 ± 0.001 | 0.0473 ± 0.0012 | 0.0482 ± 0.002 | 0.0504 ± 0.0016 | 0.0491 ± 0.001 | 0.05037 ± 5.8e-05 | 0.0588 ± 0.0027 | 0.0513 ± 0.0023 |  |  |  |  | 
19 | NC[C@H]1O[C@H](O[C@H]2[C@H](O)[C@@H](O[C@H]3O[C@H](CO)[C@@H](O)[C@H](N)[C@H]3O)[C@H](N)C[C@@H]2N)[C@H](N)C[C@@H]1O [Tobramycin] | 0.0408 ± 0.00049 | 0.0498 ± 0.00085 | 0.0468 ± 0.0021 | 0.04757 ± 0.0004 | 0.0491 ± 0.0037 | 0.04933 ± 0.00049 | 0.0513 ± 0.0001 | 0.0502 ± 0.001 |  |  |  |  | 
20 | O=C1c2ccccc2S(=O)(=O)N1CCCCN1CCN(c2ncccn2)CC1 [Ipsapirone] | 0.206 ± 0.0034 | 0.226 ± 0.048 | 0.389 ± 0.064 | 0.205 ± 0.026 | 0.221 ± 0.021 | 0.551 ± 0.04 | 0.4 ± 0.0047 | 0.313 ± 0.012 |  |  |  |  | 
21 | CCCc1ncc(C[n+]2ccccc2C)c(N)n1 [Amprolium hydrochloride] | 0.245 ± 0.0098 | 0.359 ± 0.016 | 0.386 ± 0.0088 | 0.187 ± 0.0079 | 0.228 ± 0.05 | 0.497 ± 0.041 | 0.407 ± 0.016 | 0.376 ± 0.028 |  |  |  |  | 
22 | CC(=O)N(O)CCCCCNC(=O)CCC(=O)N(O)CCCCCNC(=O)CCC(=O)N(O)CCCCCN [Deferoxamine mesylate] | 0.0549 ± 0.00064 | 0.139 ± 0.015 | 0.141 ± 0.027 | 0.137 ± 0.021 | 0.13 ± 0.0032 | 0.1754 ± 0.0017 | 0.113 ± 0.046 | 0.0677 ± 0.0037 |  |  |  |  | 
